From PubChem BioAssay

These compounds were tested on glycogen synthase kinase-3 (GSK3A per assay name; protocol says GSK3B) (assay: compounds binding glycogen synthase kinase-3 – biochemical, small-molecule microarray, 635 nm fluorescence, GSK3A, primary screen (AID 1103; note: the record names both GSK3A and GSK3B)). Settings: fluorescence 635 nm, higher = more signal.
In the case of `O=C1C2C=CC(C(O)Cc3ccccc3)N(Nc3ccc([N+](=O)[O-])cc3)C2C(=O)N1c1ccccc1` (stereo unspecified), the composite z-score is reported as 0.539.
Compound `CC(C)C[C@@H]1NC(=O)[C@H](CC(C)C)NC(=O)[C@@]23C(=O)N[C@@H](Cc4ccccc4)C2[C@H](C)[C@@]2(C)O[C@H]2C3/C=C/CC/C=C/CNC1=O` (stereo partly specified) has a composite z-score of 0.516.
Work on `COC(=O)[C@@]1(Cc2ccccc2CN=[N+]=[N-])N=C(c2ccc(OCCCO)cc2)O[C@H]1c1ccccc1N=[N+]=[N-]` yielded a composite z-score of -0.381.
Work on `CCOC(=O)C[C@H]1[C@H](OC(=O)Cc2ccc3c(c2)OCO3)[C@@H](NC(=O)c2ccc3ccccc3c2)c2cc(OCCCO)ccc2N1C(=O)Cc1ccc(OC)cc1` yielded a composite z-score of 0.397.
Work on `C[N+](C)(C)CCCCNC(=O)[C@H]1C[C@H]2C(=O)NCC(=O)N2[C@H]1c1cccc(OCCO)c1` yielded a composite z-score of 1.29.
With `C=C(/C(=C/C[C@@H](OC(=O)c1ccncc1)c1ccc(CO)o1)c1cnc2ccccc2c1)C(C)C` the composite z-score was 1.29.
`CCCNC(=O)[C@@]1(Sc2ccc(C)cc2)CC(=O)N(Cc2ccccc2Cl)[C@@H]1c1ccc(CO)cc1` showed a composite z-score of 1.28.
With `COC(=O)Cn1c(C(=O)N2CCCC2)cc2c1C[C@H]1CN(C(=O)c3ccccc3)[C@@](Cc3ccccc3)(C(=O)OC)[C@@H]21` the composite z-score was -0.838.
Compound `NC(=O)NCC#Cc1ccc2c(c1)[C@]1(C(=O)N2)[C@H](C(=O)N2CCCCCCC2)[C@H]2C(=O)O[C@H](c3ccccc3)[C@H](c3ccccc3)N2[C@@H]1c1ccccc1OCCO` has a composite z-score of 1.38.
Compound `Cc1ccc(S[C@]2(C(=O)NCCCN(C)C)CC(=O)N(C3CCCCC3)[C@@H]2c2ccc(CO)cc2I)cc1` has a composite z-score of 0.219.
`CCN1C(C)=C(C(=O)OC)[C@@H](c2ccccc2)N2C(=O)[C@@]3(C(=O)OC)O[C@@]12[C@@H]1C(=O)N(C)C(=O)[C@@H]13` was tested, and the composite z-score was 0.622.
With `CO[C@H]1COC(=O)[C@H](C)NC(=O)CC=C[C@@H](C)[C@H](NS(=O)(=O)c2ccc(C)cc2)COC(=O)CC=C[C@@H]1C` the composite z-score was -0.0078.
In the case of `Cc1ccc(S(=O)(=O)N[C@H]2COC(=O)CC=C[C@H](C)COC(=O)N[C@@H](C)C(=O)CC=C[C@@H]2C)cc1`, the composite z-score is reported as 0.604.
Work on `CN1C2C=C(c3ccc(CO)cc3)C(C3C(=O)N(C(N)=O)C(=O)C32)C1c1cccs1` (stereo unspecified) yielded a composite z-score of -0.148.
With `CCCC=C(CCC)[C@@H](NS(=O)(=O)c1ccc(C(F)(F)F)cc1)c1ccc(-c2ccccc2)cc1` the composite z-score was 0.72.
`CO[C@H]1COC(=O)[C@@H](C)NC(=O)CC=C[C@@H](C)[C@H](OC)COC(=O)CC=C[C@@H]1C` showed a composite z-score of 0.442.
`C=CCC(OC(C)=O)[C@@H]1[C@@H](N(Cc2cc3ccccc3o2)C(=O)Cc2ccc(F)cc2)c2cc(OCCCO)ccc2N1C(=O)c1ccc(-c2ccccc2)cc1` (stereo partly specified) showed a composite z-score of -0.708.
Work on `Cc1ccc(N2C(=O)c3ccccc3[C@@H](C(=O)NCc3ccccc3)[C@@H]2c2ccc(CO)cc2)nc1` yielded a composite z-score of -1.13.
For `CCCC[C@@H]1C[C@H]1[C@@H](NC(=O)c1ccccc1)c1ccccc1C(F)(F)F`, the composite z-score was 0.415.
In the case of `CN1C(=O)C2C=CC(C(O)c3ccc(N(C)C)cc3)N(Nc3ccc([N+](=O)[O-])cc3[N+](=O)[O-])C2C1=O` (stereo unspecified), the composite z-score is reported as 1.2.
`O=C1C2C=CC(C(O)C#Cc3ccccc3)N(Nc3ccccc3)C2C(=O)N1c1ccccc1` (stereo unspecified) showed a composite z-score of -0.208.
Work on `Cc1ccc(S[C@]2(C(=O)NCCN3CCOCC3)CC(=O)N(C3Cc4ccccc4C3)[C@@H]2c2ccc(CO)cc2I)cc1` yielded a composite z-score of -0.909.
For `O=C1O[C@@H](c2ccccc2)[C@@H](c2ccccc2)N2[C@@H](c3ccc(O)cc3)[C@]3(C(=O)Nc4ccccc43)[C@@H](C(=O)N3CCN(c4ncccn4)CC3)[C@H]12`, the composite z-score was 0.202.
Work on `C=CC[C@]1(C(=O)NCC(O)CO)N=C(c2ccc(OCCCO)cc2)O[C@H]1c1ccccc1` (stereo partly specified) yielded a composite z-score of 0.321.
With `CC[C@@H]1C=C(C(=O)O)[C@H](c2ccccc2)N1S(=O)(=O)c1ccc([N+](=O)[O-])cc1` the composite z-score was 1.16.
Compound `CN1CCC(CCCO)=CC1C1CC1` (stereo unspecified) has a composite z-score of 0.348.
Work on `C=CC[C@]1(C(=O)N2CCCCC2)N=C(c2ccc(OCCCO)cc2)O[C@H]1c1ccccc1N=[N+]=[N-]` yielded a composite z-score of 1.27.
With `COc1cccc([C@@H]2[C@@H](C)CC[C@H]3C(=O)N4[C@H](c5cccc(OC)c5)[C@@H](C)CC[C@H]4C(=O)N23)c1` the composite z-score was 0.802.
`COCCOC(=O)N1C(=O)[C@@]2(c3cc(C#CC4=CCCCC4)ccc31)[C@H](c1ccc(O)cc1)N1[C@H](c3ccccc3)[C@H](c3ccccc3)OC(=O)[C@H]1[C@@H]2C(=O)N1CCCCCCC1` gave a composite z-score of 1.3.
In the case of `C=CCC(OC(C)=O)[C@@H]1[C@@H](N(Cc2cccc3ccccc23)C(=O)c2ccc(C)cc2)c2cc(OCCCO)ccc2N1C(=O)c1ccc(-c2ccccc2)cc1` (stereo partly specified), the composite z-score is reported as 0.0243.
`C=CCN1C(=O)[C@]2(O[C@H](CCn3cc(CCO)nn3)[C@@H]([Si](C)(C)c3ccc(OC)cc3)[C@@H]2C)c2cc(NC(=O)c3ccc(OC)cc3)ccc21` showed a composite z-score of 1.23.
For `CC(=O)NCCCC[C@@H]1NC(=O)[C@@H]2C[C@H](C(=O)NCCCCCCN(C)C)[C@H](c3ccc(O)cc3)N2C1=O`, the composite z-score was 1.36.
For `CO[C@@H]1COC(=O)[C@H](COCc2ccccc2)NC(=O)CC=C[C@@H](C)[C@H](OC)COC(=O)[C@H](COCc2ccccc2)NC(=O)CC=C[C@H]1C`, the composite z-score was 0.376.
Compound `COCCOC(=O)N1C(=O)[C@@]2(c3ccccc31)[C@H](C(=O)N1CCc3cc(OC)c(OC)cc3C1)[C@H]1C(=O)O[C@H](c3ccccc3)[C@H](c3ccccc3)N1[C@@H]2c1ccccc1OCCO` has a composite z-score of 1.28.
In the case of `C=C(CCCC)/C(=C/C[C@@H](OC(=O)c1ccncc1)c1cccc(OCCO)c1)c1cc(C(=O)OC)ccc1OC`, the composite z-score is reported as 0.764.
`C#CCCCON=C1C[C@@H](O)[C@@H](O)[C@@H]2[C@@H]3C(=O)N(Cc4ccc5c(c4)OCO5)C(=O)[C@@H]3CC[C@@H]12` gave a composite z-score of 0.257.
